# FEN1 inh: qHTS Assay for the Inhibitors of Human Flap endonuclease 1 (FEN1). AID 588795, 2011. Potency, µM (titrated, usually from 114 µM), inactives show top-dose activity change, negative = inhibition, most hits filed as inhibitors. 390,000 compounds, 0.35% hits. Recombinant FEN1 flap cleavage, fluorescence, 15 min; also: % is scaled to controls: 0 for no effect and ±100 for the full control effect; nearly all actives have a fitted effect of over 65% in size
#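 Enzyme 10 nM, 15 min RT preincubation with compound; start with substrate 50 nM final; reads at 0 and 15 min; qHTS titration, four-parameter Hill fit.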
# Pol kappa inh: qHTS for Inhibitors of Polymerase Kappa | Potency, µM (doses to about 107 µM), for inactives: at the top dose activity, negative = inhibition, actives largely listed as inhibitors | DNA polymerase kappa (Homo sapiens), Q9UBT6 | purified Pol kappa, fluorescent DNA synthesis assay, 10 min | 400,000 compounds, 0.53% hits; also: % is scaled to controls: 0 for no effect and ±100 for the full control effect
#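 Enzyme at 10 nM met test compounds for 15 min at room temperature. Substrate addition (50 nM final) began the reaction, which was monitored by fluorescence at 0 and 10 min.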
# TDP1 inh: qHTS Assay for Inhibitors of Tyrosyl-DNA Phosphodiesterase (TDP1). Tyrosyl-DNA phosphodiesterase 1 (Homo sapiens), Q9NUW8. recombinant TDP1, AlphaScreen DNA substrate cleavage. Potency, µM (titrated, usually from 130 µM), for the others: at the top dose activity change, negative = inhibition, usual class: inhibitors. 350,000 compounds, 0.28% hits. AID 485290, 2010; also: % is scaled to controls: 0 for no effect and ±100 for the full control effect; nearly all actives have a fitted effect of over 40% in size
#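 Enzyme-compound mixtures sat 15 min at room temperature, followed by a 5 min reaction with 15 nM final substrate and 10 min with AlphaScreen beads. Recombinant human Tdp1 was used at 1 nM final.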
# POLH inh: qHTS for Inhibitors of Polymerase Eta. Potency, µM (series often up to 114 µM), without a hit: top-dose activity change, negative = inhibition, usual class: inhibitors. recombinant Pol eta, fluorescent DNA replication assay. 390,000 compounds, 1.2% hits. DNA polymerase eta (Homo sapiens), Q9Y253; also: % is scaled to controls: 0 for no effect and ±100 for the full control effect
# Target sequence (Q9Y253 whole entry, looked up): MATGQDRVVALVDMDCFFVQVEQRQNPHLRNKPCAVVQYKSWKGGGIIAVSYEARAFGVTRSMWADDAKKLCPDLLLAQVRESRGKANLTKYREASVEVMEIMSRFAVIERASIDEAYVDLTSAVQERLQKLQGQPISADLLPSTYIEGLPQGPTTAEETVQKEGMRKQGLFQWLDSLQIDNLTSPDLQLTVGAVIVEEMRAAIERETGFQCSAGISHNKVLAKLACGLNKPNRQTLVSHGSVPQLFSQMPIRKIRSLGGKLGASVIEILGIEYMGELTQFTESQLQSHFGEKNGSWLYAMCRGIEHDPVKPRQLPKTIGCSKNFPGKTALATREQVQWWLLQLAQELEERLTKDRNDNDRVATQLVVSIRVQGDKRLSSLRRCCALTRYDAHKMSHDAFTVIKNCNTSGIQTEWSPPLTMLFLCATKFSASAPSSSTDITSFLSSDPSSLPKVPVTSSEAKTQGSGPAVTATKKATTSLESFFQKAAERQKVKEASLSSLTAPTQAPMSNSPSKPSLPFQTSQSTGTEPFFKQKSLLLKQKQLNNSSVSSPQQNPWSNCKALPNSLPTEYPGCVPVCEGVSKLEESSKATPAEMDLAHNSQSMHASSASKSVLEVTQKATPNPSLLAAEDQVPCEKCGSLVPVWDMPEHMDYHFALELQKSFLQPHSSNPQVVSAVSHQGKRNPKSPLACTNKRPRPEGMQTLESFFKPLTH
#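 Pol eta (10 nM) was preincubated with compounds for 15 min at room temperature, after which fluorescent replication substrate (50 nM final) was added to start the reaction. Fluorescence was read kinetically at 0 and 10 min.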
# POLI inh: qHTS for Inhibitors of Polymerase Iota; Pol iota fluorescent replication assay, 10 min; Potency, µM (doses to about 115 µM), inactives show at the highest dose activity, negative = inhibition, actives largely listed as inhibitors; 390,000 compounds, 1% hits; AID 588590, 2011
#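 Fluorescent replication assay read twice, at 0 min and 10 min after adding 50 nM (final) substrate. Enzyme (10 nM) and compounds were first incubated 15 min at room temperature; enzyme-free buffer wells were negative controls.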
# Pol beta inh: qHTS Assay for Inhibitors of DNA Polymerase Beta. Pol beta primer extension/strand displacement, fluorescence kinetic. 340,000 compounds, 1.3% hits. Potency, µM (series often up to 114 µM), for inactives: top-dose activity change, negative = inhibition, usual class: inhibitors. P06746; also: % is scaled to controls: 0 for no effect and ±100 for the full control effect
#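 Curves were derived by four-parameter Hill fits of normalized qHTS data. The kinetic fluorescent primer-extension read was taken at 0 and 10 min after 50 nM substrate, following a 15 min room-temperature preincubation of 10 nM enzyme with compounds.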
# An asterisk follows results filed as active; ? = inconclusive; nt = no result shown; [ ] = another dose, or the depositor's remark. An excerpt weighted towards active compounds, which were near 2.4% of everything screened. Calls follow the shape of the dose curve; as a rule, active = well fitted curve in the direction sought with a large enough effect; inconclusive = small, poorly fitted or top-dose-only effect, or another doubt; inactive = no such curve, though single readings can be large; an effect the other way counts as inactive or inconclusive. Potency is read from the fitted curve at half-maximal effect.
SMILES,FEN1 inh,Pol kappa inh,TDP1 inh,POLH inh,POLI inh,Pol beta inh
O=C(CCN1C(=O)/C(=C/c2ccccc2Cl)SC1=S)Nc1ccccc1C(=O)O,-13%,-10%,nt,79µM*,?,?
CC(C)C[C@@H](NC(=O)[C@@H](Cc1ccccc1)NC(=O)c1cnccn1)B(O)O,nt,-5%[19.4 µM],nt,nt,nt,nt
O=[N+]([O-])c1ccc2[nH]c(O)c(N=NC(=S)Nc3cccnc3)c2c1,?,89µM*,nt,?,?,?
Cc1cc(C)c2c(n1)nn1c(C)c(CCC(=O)NCc3ccccc3Cl)c(C)nc21,36%,-10%,5%,-10%,-22%,85%
Cc1ccc(NC(=O)C(c2ccccc2)N2CCN(CC(=O)N3CCOCC3)CC2)cc1Cl (configuration not stated),-1%,-21%,28µM*,-6%,-53%,nt
CCOC(=O)/C(C#N)=C/C=C1\C=Cc2ccccc2N1CC,2%,5%,1%,-8%,50%,25%
COc1ccccc1NS(=O)(=O)c1ccc(C)c(NS(=O)(=O)c2cc(NC(C)=O)ccc2OC)c1,-6%,?,nt,-3%,-4%,nt
COc1cc(O)c(C(=O)/C=C/c2ccc(O)c(OC)c2)c(OC)c1,nt,-16%[60.1 µM],10µM*,nt,nt,nt
CCN(CCO)c1ncnc2c1sc1nc(C(C)C)c3c(c12)CC(C)(C)OC3,2%,-18%,-2%,-10%,?,18%
CCOC(=O)c1c(NC(=O)COc2ccc3ccc(=O)oc3c2)sc(C(=O)N(C)C)c1C,-1%,7%,0%,-29%,39%,3%
Cc1ccc2oc(-c3ccc(C)c(NC(=O)COc4ccccc4C)c3)nc2c1,20%,7%,nt,nt,-9%,nt
Cc1c(P(=S)(c2ccccc2)c2ccccc2)c2ccccc2n1CCCc1ccccc1,nt,nt,1%,nt,nt,nt
O=c1[nH]c2ccc(S(=O)(=O)N3CCN(S(=O)(=O)c4ccc5c(c4)OCCO5)CC3)cc2[nH]c1=O,nt,nt,50µM*,nt,nt,nt
Cc1cccc(NC(=O)CN2CCN(C(=O)c3cccc(-n4cnnn4)c3)CC2)c1C,5%,1%,1%,-8%,-8%,nt
CN(C)S(=O)(=O)c1ccc(C(=O)OCc2nnc(-c3ccccc3)o2)cc1,7%,4%,nt,-12%,63%,0%
COc1ccc(CN2[C@@H](CC(=O)O)c3ccc(/C=C/C(=O)O)cc3S2(=O)=O)cc1,-16%,35µM*,nt,nt,50µM*,nt
Cc1cccc(NC(=O)CSc2nnc(-c3ccco3)c(-c3ccco3)n2)c1,-25%,79µM*,5%,40µM*,?,25µM*
COc1ccccc1-n1c(SCC(=O)Nc2ccccc2C)nc(O)cc1=O,8%,-19%,-7%,-9%,56µM*,1%
O=C(c1cc(Br)c(Br)s1)N1CCOCC1,-10%,-3%,nt,-12%,29%,nt
Cc1cc(-c2ccc(N=Nc3ccc4c(S(=O)(=O)O)cc(S(=O)(=O)O)c(N)c4c3O)c(C)c2)ccc1N=Nc1ccc2c(S(=O)(=O)O)cc(S(=O)(=O)O)c(N)c2c1O,nt,1.3µM*,24%[56.1 µM],nt,nt,nt
O=C(NC1CCCCCC1)C1CCC(CNS(=O)(=O)c2cccc3cccnc23)CC1 (configuration not stated),-13%,8%,nt,nt,3%,nt
N#Cc1nc(Nc2cccc3ccccc23)nc(NC2CCCC2)n1,nt,nt,2%,nt,nt,nt
O=C(CCc1nc2ccccc2c(=O)[nH]1)N1CCCc2ccccc21,-13%,-14%,-9%,50µM*,29%,nt
O=C(Nc1ccc2nc(-c3cccs3)[nH]c2c1)c1ccco1,-20%,-19%,8%[56.1 µM],?,?,32µM*
O=C(NNc1c2ccccc2nc2ccccc12)c1ccc(O)cc1,?,-10%[60.1 µM],4%,-6%,-6%,79µM*
Cc1c(-c2nsc(NC(=O)c3cccs3)n2)nnn1-c1ccc(Cl)cc1,?,-44%,0%,?,?,20µM*

# Source: PubChem (National Center for Advancing Translational Sciences (NCATS))
